# PubChem BioAssay (Tox21)
# Activity calls are given as the source filed them. Entries that show only a call come without a potency. Unless noted, the call rests on the fitted dose curve; in most records, active means well fitted curve in the direction sought with a large enough effect in the repeat runs; inconclusive means weak or mixed curves; inactive means no such curve, though single readings can be large; an effect the other way counts as inactive or inconclusive.
# Key:
# [1] = qHTS assay to identify small molecule antagonists of the glucocorticoid receptor (GR) signaling pathway - cell viability counter screen (AID 720693); further: nearly all actives have a fitted effect of over 55% in size; further: potency means the concentration at half of the fitted maximal effect
# [2] = qHTS assay for identifying genotoxic compounds that show differential cytotoxicity against isogenic chicken DT40 cell lines with known DNA damage response pathways - Rev3 mutant cell line (AID 743014); further: nearly all actives have a fitted effect of over 55% in size; further: potency means the concentration at half of the fitted maximal effect
# [3] = qHTS assay to identify small molecule antagonists of the androgen receptor (AR) signaling pathway - cell viability counter screen (AID 743033; further: nearly all actives have a fitted effect of over 45% in size; further: potency means the concentration at half of the fitted maximal effect)
# [4] = qHTS assay to identify small molecule antagonists of the androgen receptor (AR) signaling pathway using the MDA cell line - cell viability counter screen (AID 743041; further: nearly all actives have a fitted effect of over 45% in size)
# In short: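 R1881-driven MDA-kb2 AR-luc cells, 3,000/well, were dosed with library compounds for 16 h; cell health came from CellTiter-Fluor fluorescence in the reporter wells.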
# [5] = qHTS assay to identify small molecule antagonists of the thyroid receptor (TR) signaling pathway - cell viability counter screen (AID 743064); further: nearly all actives have a fitted effect of over 50% in size; further: potency means the concentration at half of the fitted maximal effect
# In short: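 GH3.TRE-Luc rat pituitary cells carrying a TRE-luciferase reporter were treated with compound plus 1 nM T3 (final) for 23.5 h at 37 °C. Viability was then read in the same wells by CellTiter-Fluor fluorescence after a further 30 min.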
# [6] = qHTS assay to identify small molecule antagonists of the thyroid receptor (TR) signaling pathway (AID 743065); further: nearly all actives have a fitted effect of over 55% in size; further: potency means the concentration at half of the fitted maximal effect
# In short: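 Antagonism measured as loss of luciferase signal in GH3 cells stably carrying a TRE-luciferase reporter, co-treated with compound and T3 (1 nM final) for 23.5 h at 37 C. Viability was read in the same well by CellTiter-Fluor.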
# [7] = system: thyroid hormone receptor (rat, GH3 cells); assay: qHTS assay to identify small molecule agonists of the thyroid receptor (TR) signaling pathway (AID 743066; calls by dose curve)
# [8] = biological target: Estrogen receptor (Homo sapiens) (UniProt P03372); assay: qHTS assay to identify small molecule antagonists of the estrogen receptor alpha (ER-alpha) signaling pathway (AID 743069; active means well fitted curve in the direction sought with a large enough effect in the signal ratio in the repeat runs, not every such curve was filed as active; inconclusive means weak or mixed curves, or effect the other way; inactive means no such curve, though single readings can be large or run the other way; the % refers to the signal ratio; further: potency means the concentration at half of the fitted maximal effect)
# In short: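 Compound effects are measured against 17beta-estradiol stimulation in HEK293 cells with a UAS-controlled beta-lactamase reporter for ER-alpha. Exposure lasts 18 hr at 37C; LiveBLAzer B/G FRET substrate follows for 2 hr at room temperature.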
# [9] = qHTS assay to identify small molecule antagonists of the estrogen receptor alpha (ER-alpha) signaling pathway - cell viability counter screen (AID 743074; calls by dose curve;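 further: HEK293 cells carrying ER-alpha-UAS-bla reporter stimulated with 17beta-estradiol; nearly all actives have a fitted effect of over 45% in size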)
# [10] = biological target: Estrogen receptor (Homo sapiens) (UniProt P03372); assay: qHTS assay to identify small molecule agonists of the estrogen receptor alpha (ER-alpha) signaling pathway (AID 743075; calls by dose curve; further: potency means the concentration at half of the fitted maximal effect)
# [11] = biological target: Estrogen receptor (Homo sapiens) (UniProt P03372); assay: qHTS assay to identify small molecule agonists of the estrogen receptor alpha (ER-alpha) signaling pathway using the BG1 cell line (AID 743079); further: nearly all actives have a fitted effect of over 20% in size; further: potency means the concentration at half of the fitted maximal effect
# [12] = qHTS assay to identify small molecule antagonists of the estrogen receptor alpha (ER-alpha) signaling pathway using the BG1 cell line (AID 743080; calls by dose curve;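 further: BG1 cells stimulated with 17beta-estradiol alongside compound; series mostly up to about 70 µM; nearly all actives have a fitted effect of over 25% in size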)
# In short: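 Luminescence from a 4×ERE-luciferase reporter in BG1-Luc-4E2 cells served as read-out. Cells, pre-cultured 5 days in stripped-serum phenol-red-free medium, were exposed to compound with 17beta-estradiol co-stimulation for 21.5 h at 37 C.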
# [13] = qHTS assay to identify small molecule antagonists of the estrogen receptor alpha (ER-alpha) signaling pathway using the BG1 cell line - cell viability counter screen (AID 743081);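 further: compound given together with 17beta-estradiol as the ER stimulus; series mostly up to about 70 µM; nearly all actives have a fitted effect of over 45% in size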
# Aromatase (Homo sapiens) = Aromatase (Homo sapiens) (UniProt P11511); assay: qHTS assay to identify aromatase inhibitors (AID 743083); further: nearly all actives have a fitted effect of over 55% in size; further: potency means the concentration at half of the fitted maximal effect
# [14] = biological target: Androgen receptor (Homo sapiens) (UniProt P10275); assay: qHTS assay to identify small molecule antagonists of the androgen receptor (AR) signaling pathway (AID 743035; active means well fitted inhibition curve with a large enough effect in the signal ratio in the repeat runs, not every such curve was filed as active; inconclusive means weak or mixed curves, or effect the other way; inactive means no such curve, though single readings can be large or run the other way; the % refers to the signal ratio)
# In short: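 Beta-lactamase FRET read (2 h RT incubation with LiveBLAzer B/G) following 16 h of compound plus R1881 treatment of AR-UAS-bla HEK293 cells, which had been pre-incubated 4 h at 37C.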
# [15] = biological target: Androgen receptor (Homo sapiens) (UniProt P10275); assay: qHTS assay to identify small molecule agonists of the androgen receptor (AR) signaling pathway (AID 743036; active means well fitted activation curve with a large enough effect in the signal ratio in the repeat runs, with a control signal flat, not every such curve was filed as active; inconclusive means weak or mixed curves, or effect the other way; inactive means no such curve, though single readings can be large or run the other way; the % refers to the signal ratio)
# In short: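 HEK293 cells stably carrying a UAS-driven beta-lactamase reporter (GeneBLAzer AR-UAS-bla-GripTite) were plated at 2,000 cells/well, rested 4 h at 37C, then exposed to compounds in DMSO for 16 h. LiveBLAzer B/G FRET substrate was added for 2 h at room temperature; fluorescence read.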
# [16] = biological target: Androgen receptor (Homo sapiens) (UniProt P10275); assay: qHTS assay to identify small molecule antagonists of the androgen receptor (AR) signaling pathway using the MDA cell line (AID 743042; further: nearly all actives have a fitted effect of over 55% in size; further: potency means the concentration at half of the fitted maximal effect)
# In short: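 Antagonist mode: compounds plus R1881 agonist added to MDA-kb2 AR-luc cells, incubated 16 h at 37C. Luciferase reporter luminescence quantified, with multiplexed CellTiter-Fluor readout for cell viability.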
# [17] = qHTS assay for identifying genotoxic compounds that show differential cytotoxicity against isogenic chicken DT40 cell lines with known DNA damage response pathways - Rad54/Ku70 mutant cell line (AID 743015); further: nearly all actives have a fitted effect of over 60% in size; further: potency means the concentration at half of the fitted maximal effect
# [18] = biological target: Androgen receptor (Homo sapiens) (UniProt P10275); assay: qHTS assay to identify small molecule agonists of the androgen receptor (AR) signaling pathway using the MDA cell line (AID 743040; further: nearly all actives have a fitted effect of over 20% in size)
# In short: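 After a 5 h incubation at 37C and 0% CO2, MDA-kb2 reporter cells were dosed with compounds in DMSO and kept 16 h under the same conditions. Luciferase activity was then read as luminescence with ONE-Glo.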
# Chain of Androgen receptor (Homo sapiens) (P10275 whole entry, looked up): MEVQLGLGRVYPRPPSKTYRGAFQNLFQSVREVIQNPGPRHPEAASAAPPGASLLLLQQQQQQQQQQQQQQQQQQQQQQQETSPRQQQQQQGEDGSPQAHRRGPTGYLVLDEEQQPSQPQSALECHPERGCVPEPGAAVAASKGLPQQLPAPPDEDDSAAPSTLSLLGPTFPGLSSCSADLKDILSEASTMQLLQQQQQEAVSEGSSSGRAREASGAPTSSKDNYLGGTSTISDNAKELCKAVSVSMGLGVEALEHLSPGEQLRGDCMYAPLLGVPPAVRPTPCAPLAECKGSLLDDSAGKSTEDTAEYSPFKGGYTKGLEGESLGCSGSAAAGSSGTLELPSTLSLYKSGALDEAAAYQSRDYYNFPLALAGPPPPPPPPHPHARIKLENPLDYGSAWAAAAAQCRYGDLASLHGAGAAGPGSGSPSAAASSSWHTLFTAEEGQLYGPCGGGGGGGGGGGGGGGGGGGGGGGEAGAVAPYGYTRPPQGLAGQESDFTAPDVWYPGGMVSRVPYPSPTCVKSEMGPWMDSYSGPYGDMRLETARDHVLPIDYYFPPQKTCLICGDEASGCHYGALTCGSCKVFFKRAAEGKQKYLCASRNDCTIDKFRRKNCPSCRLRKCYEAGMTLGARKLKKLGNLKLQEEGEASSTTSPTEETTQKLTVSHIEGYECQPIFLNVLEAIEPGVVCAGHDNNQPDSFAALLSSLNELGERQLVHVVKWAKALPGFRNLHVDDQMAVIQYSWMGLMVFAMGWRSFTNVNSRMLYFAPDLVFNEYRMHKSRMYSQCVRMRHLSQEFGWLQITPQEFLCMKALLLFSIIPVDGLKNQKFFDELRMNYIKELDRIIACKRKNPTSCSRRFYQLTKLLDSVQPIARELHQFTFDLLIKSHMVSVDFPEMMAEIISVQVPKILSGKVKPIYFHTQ
# Chain of Estrogen receptor (Homo sapiens) (P03372 whole entry, looked up): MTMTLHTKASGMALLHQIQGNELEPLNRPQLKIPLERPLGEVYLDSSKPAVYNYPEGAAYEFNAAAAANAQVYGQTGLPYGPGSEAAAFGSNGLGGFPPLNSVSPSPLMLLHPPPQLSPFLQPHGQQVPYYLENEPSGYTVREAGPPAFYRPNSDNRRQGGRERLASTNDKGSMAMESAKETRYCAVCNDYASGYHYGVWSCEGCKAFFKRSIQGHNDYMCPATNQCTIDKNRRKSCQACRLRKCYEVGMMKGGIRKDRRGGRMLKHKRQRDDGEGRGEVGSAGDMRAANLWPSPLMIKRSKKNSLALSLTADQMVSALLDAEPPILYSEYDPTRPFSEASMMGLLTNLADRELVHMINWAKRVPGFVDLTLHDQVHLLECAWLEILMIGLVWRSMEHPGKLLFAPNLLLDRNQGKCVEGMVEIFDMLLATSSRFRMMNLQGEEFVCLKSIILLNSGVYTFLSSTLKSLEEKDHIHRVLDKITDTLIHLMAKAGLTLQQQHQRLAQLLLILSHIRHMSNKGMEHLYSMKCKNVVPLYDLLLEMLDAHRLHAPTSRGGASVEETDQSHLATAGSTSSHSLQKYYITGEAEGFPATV
# Chain of Aromatase (Homo sapiens) (P11511 whole entry, looked up): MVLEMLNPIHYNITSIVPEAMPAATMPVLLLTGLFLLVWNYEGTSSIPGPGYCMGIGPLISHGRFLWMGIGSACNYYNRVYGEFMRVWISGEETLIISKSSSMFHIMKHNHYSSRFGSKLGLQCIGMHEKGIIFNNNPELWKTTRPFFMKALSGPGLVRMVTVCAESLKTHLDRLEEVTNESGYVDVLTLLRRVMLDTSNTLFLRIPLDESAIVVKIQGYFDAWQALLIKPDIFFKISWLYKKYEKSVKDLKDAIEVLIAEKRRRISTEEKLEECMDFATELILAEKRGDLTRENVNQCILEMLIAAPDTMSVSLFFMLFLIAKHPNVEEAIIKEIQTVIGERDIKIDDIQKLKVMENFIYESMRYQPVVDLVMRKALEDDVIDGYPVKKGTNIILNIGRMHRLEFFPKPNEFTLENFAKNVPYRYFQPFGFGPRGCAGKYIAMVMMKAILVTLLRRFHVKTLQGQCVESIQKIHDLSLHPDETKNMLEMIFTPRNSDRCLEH
Structure (SMILES),Potency [1],Potency [2],Potency [3],Potency [4],Potency [5],Potency [6],Potency [7],Potency [8],Potency [9],Potency [10],Potency [11],Potency [12],Potency [13],Potency (Aromatase (Homo sapiens)),Potency [14],outcome [15],Potency [16],Potency [17],Potency [18]
COc1cc(Cl)c(OC)cc1Cl,inactive,inactive,inactive,inactive,inactive,inactive,inactive,inactive,inactive,inactive,inactive,inactive,inactive,inactive,,,,,
CCCCCC[N+](=O)[O-],inactive,,inactive,inactive,,inactive,inactive,,inactive,,,,inactive,inactive,inactive,inactive,inactive,,
Cc1ccccc1CCl,inactive,,inactive,inactive,inactive,inactive,inactive,,inactive,,,,inactive,inactive,,,,inactive,
COc1cc(CC(C)N)cc2c1OCO2 (stereo not drawn),inactive,inactive,inactive,inactive,,,inactive,,,inactive,inactive,inactive,,inactive,,,,inactive,
COC(N)=O,inactive,,inactive,inactive,inactive,inactive,inactive,inactive,inactive,inactive,inactive,inactive,inactive,inactive,,,,inactive,
CCCCCCC#N,inactive,inactive,inactive,inactive,inactive,,inactive,inactive,inactive,inactive,inactive,inactive,inactive,inactive,,,,inactive,
Clc1ccc(C(OCCN2CCCCC2)c2ccccc2)cc1 (stereo not drawn),inactive,11.4 µM (active),,,9.02 µM (active),11.4 µM (active),inactive,inactive,inactive,inactive,inactive,inactive,inactive,inactive,,,,10.1 µM (active),
C=CC(=O)OCCCCO,inactive,,inactive,inactive,,,inactive,,inactive,,inactive,inactive,inactive,,,,,61.1 µM (active),
CCC(C)(NC(=O)c1cc(Cl)c(C)c(Cl)c1)C(=O)CCl (stereo not drawn),43.9 µM (active),12.3 µM (active),24.7 µM (active),,15.4 µM (active),8.69 µM (active),,62 µM [inconclusive] (active),,,,,inactive,61.5 µM (active),,,,9.75 µM (active),
NS(=O)(=O)C(F)(F)C(F)(F)C(F)(F)C(F)(F)C(F)(F)C(F)(F)C(F)(F)C(F)(F)F,54.9 µM (active),34.4 µM (active),inactive,,61.1 µM (active),61.1 µM (active),inactive,,,43.6 µM [inconclusive] (active),inactive,,,inactive,,,68.6 µM (active),,inactive
CC(C)N(C(=O)COc1nnc(C(F)(F)F)s1)c1ccc(F)cc1,inactive,13.7 µM (active),,inactive,,,inactive,inactive,inactive,inactive,inactive,inactive,inactive,inactive,,,,15.4 µM (active),
Cc1c(F)c(F)c(COC(=O)C2C(/C=C(\Cl)C(F)(F)F)C2(C)C)c(F)c1F (stereo not drawn),inactive,inactive,inactive,,inactive,,inactive,inactive,inactive,inactive,inactive,inactive,inactive,inactive,,,,,
CCN(C)N=O,inactive,inactive,inactive,,inactive,,inactive,inactive,inactive,inactive,inactive,inactive,inactive,inactive,,,,inactive,
CCOC(=O)C(Cl)C(C)=O (stereo not drawn),inactive,,inactive,inactive,inactive,inactive,inactive,inactive,inactive,inactive,inactive,inactive,inactive,inactive,,,,inactive,
O=C(O)C(F)(F)C(F)(F)C(F)(F)C(F)(F)C(F)(F)C(F)(F)C(F)(F)C(F)(F)C(F)(F)F,inactive,inactive,inactive,inactive,,inactive,inactive,15.5 µM [inhibitor] (active),inactive,inactive,inactive,inactive,inactive,inactive,,,,inactive,
C=CC(=O)OC,inactive,inactive,inactive,,inactive,,inactive,,inactive,,,,inactive,inactive,,,,inactive,
NNC(=O)c1cccnc1,inactive,,inactive,,inactive,inactive,inactive,inactive,inactive,inactive,,inactive,inactive,inactive,,,,inactive,
C[C@H]1CNCCc2ccc(Cl)cc21,inactive,13.3 µM (active),inactive,inactive,inactive,inactive,inactive,inactive,inactive,inactive,inactive,inactive,inactive,inactive,,,,,
CC(c1ccc(O)cc1)(c1ccc(O)cc1)c1ccc(O)cc1,inactive,38.6 µM (active),inactive,inactive,,61.1 µM (active),,21.9 µM [inconclusive] (active),,,27.3 µM (active),,inactive,,,,,54.5 µM (active),
O=C(O)c1ccccc1C(=O)Nc1cccc2ccccc12,inactive,54.5 µM (active),inactive,inactive,inactive,,inactive,,inactive,,,,inactive,inactive,,,,,
